# ssDAF12 agonist: activates DAF-12 receptor from parasite S. stercoralis | HEK293 ssDAF-12/GRIP1 lit1-tk-luc reporter, luminescence; % of 3 µM dafachronic acid response | 370,000 compounds, 1% hits | AID 652126 | activation, % at 6.8 µM;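 active means activation above the mean over all tested compounds plus 3 SD, cut at about 0.9% in these data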;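 further: 0% = DMSO-only wells and 100% = 3 µM delta7-dafachronic acid wells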
# Wnt act: Wnt/beta-catenin pathway activation | Wnt/beta-catenin reporter cell assay, activator, plate reader | activation, % at 9.35 µM | 300,000 compounds, 1.2% hits; in the data active means activation above about 30%, passing the limit was not always enough; inconclusive means no clear call, values can overlap the other calls;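 further: 0% = neutral control wells and 100% = positive control wells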
# hcDAF-12 act: activators of H. contortus DAF-12 nuclear receptor; AID 652067; activation, % at 6.8 µM; 370,000 compounds, 1.4% hits; HEK293 hcDAF-12 lit1-tk-luc reporter, luminescence; 0% DMSO, 100% Δ7-dafachronic acid;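 active means activation above the mean of all tested compounds plus 3 SD, cut at about 5.5% in these data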;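 further: 100% = response to 3 µM Δ7-dafachronic acid high control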
# DAX1 StAR inh: blocks DAX1 repression of SF-1 activated StAR promoter | HEK293T StAR-luciferase reporter, SF-1/DAX-1 repression relief | AID 652010 | 370,000 compounds, 1.1% hits | inhibition, % at 6.8 µM;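 active means inhibition above the mean over all tested compounds plus 3 SD, cut at about 3.6% in these data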;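 further: 0% = DAX-1 cells with DMSO and 100% = cells lacking DAX-1 with DMSO; higher inhibition means more luminescence from relief of DAX-1 repression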
# hgDAF12 agonist: hgDAF-12 agonism, primary luciferase screen; HEK293 GAL4-hgDAF12 UAS-luciferase reporter, agonist luminescence; normalized to butyrate control; 370,000 compounds, 1.8% hits; AID 687014; activation, % at 6.8 µM;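 active means activation above a cutoff set at the mean of all screened compounds plus 3 SD, cut at about 10% in these data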;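 further: 0% = DMSO wells and 100% = sodium butyrate wells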
# esBAF inh: blocks esBAF chromatin remodeling in mouse ES cells; Bmi1-luciferase knock-in reporter, 24 h; 100% = twice the neutral-well signal; reporter increase, % at 12.5 µM; 350,000 compounds, 2% hits; in the data active means activation above about 40%; inconclusive means no clear call, values can overlap the other calls;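 further: 0% = median of the plate's neutral control wells and 100% = double that signal; a rise in the Bmi1 reporter signal indicates esBAF inhibition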
# LXR ag: counter-screen for hcDAF-12 agonists: agonists of human LXR-beta. shares compounds with hcDAF-12 act. HEK293 Gal4-LXR tk-luc reporter, luminescence, 24 h; normalized: DMSO 0%, positive control 100%. activation, % at 6.8 µM. 3,400 tested, under 10 active;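 active means mean percent activation of the reporter above a cutoff set as the average over tested compounds plus their standard deviation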
# Target sequence (P55055 whole entry, looked up, the tested form may be a part): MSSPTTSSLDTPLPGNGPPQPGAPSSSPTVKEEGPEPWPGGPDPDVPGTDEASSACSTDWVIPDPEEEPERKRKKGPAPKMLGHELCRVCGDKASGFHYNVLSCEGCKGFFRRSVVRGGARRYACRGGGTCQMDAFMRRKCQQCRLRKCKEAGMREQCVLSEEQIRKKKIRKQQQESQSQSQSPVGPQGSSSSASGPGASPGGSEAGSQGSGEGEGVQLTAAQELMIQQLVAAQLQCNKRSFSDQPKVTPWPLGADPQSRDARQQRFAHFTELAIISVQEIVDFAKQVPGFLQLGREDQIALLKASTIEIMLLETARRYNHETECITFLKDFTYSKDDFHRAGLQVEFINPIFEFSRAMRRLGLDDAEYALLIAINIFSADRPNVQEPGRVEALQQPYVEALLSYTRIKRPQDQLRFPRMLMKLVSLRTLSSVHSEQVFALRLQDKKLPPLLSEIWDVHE
# hcDAF12 conf: confirmation of H. contortus DAF-12 agonists; AID 743032; HEK293 hcDAF-12 lit1-tk-luc reporter, luminescence; % of Δ7-dafachronic acid response; shares compounds with hcDAF-12 act; activation, % at 6.8 µM; 3,400 compounds, 61% hits;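 active means mean activation across triplicate tests above the threshold derived from the earlier primary screen, cut at about 5.5% in these data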;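 further: 0% = DMSO only wells and 100% = 3 µM Δ7-dafachronic acid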
# An asterisk follows results filed as active; ? = inconclusive; . = no result given. The list is not random: actives were taken first. Their share in the collection is about 4.2%.
SMILES,ssDAF12 agonist,Wnt act,hcDAF-12 act,DAX1 StAR inh,hgDAF12 agonist,esBAF inh,LXR ag,hcDAF12 conf
CC(=O)Nc1nc2c(F)cccc2s1,-1,1,0,0,1,0,.,.
CCn1c(/C=C/c2c(C)[nH]c3ccccc23)nc2ccccc2c1=O,0.9*,6,10*,0,5,.,0,4
O=C(Cc1ccncc1)NCC[C@H]1CC[C@@H](NC(=O)C2CCCCC2)[C@@H](CO)O1,.,.,.,.,.,2,.,.
Cc1ccc(-n2ncc(Cl)c2C(=O)NC2CC2)cc1,0,0,8.8*,2,11*,23,0,5.6*
Cc1cccc(C)c1NC(=O)CNC(=O)Cc1ccccc1[N+](=O)[O-],-1,0,-2,0,-1,3,.,.
NC(=O)c1c(NC(=O)c2ccccc2F)sc2c1CCCC2,0,-1,9.0*,3,13*,65*,1,7.3*
CO[C@@H]1CN(C)C(=O)c2ccc(NS(C)(=O)=O)cc2OC[C@H](C)N(CC2CC2)C[C@@H]1C,.,.,.,.,.,9,.,.
C[C@@H]1CN([C@H](C)CO)C(=O)c2cc(-c3ccc(C#N)cc3)cnc2O[C@H]1CN(C)C(=O)CN(C)C,.,.,.,.,.,3,.,.
COc1cc(C(=O)Nc2ccc(NC(C)=O)cc2)ccc1OCc1ccccc1,-2,-1,0,1,1,.,.,.
C/C(=N\NC(=O)c1ccccc1NC(=O)c1ccc(Cl)cc1)c1ccncc1,0,11,11*,3,9,.,1,5.8*
O=C(C[C@H]1CC[C@H]2[C@@H](COC[C@@H](O)CN2C(=O)c2ccccc2)O1)Nc1nccs1,.,.,.,.,.,8,.,.
O=C(C[C@H]1CC[C@H]2[C@@H](COC[C@H](O)CN2Cc2ccc(Oc3ccccc3)cc2)O1)N1CCc2ccccc2C1,.,.,.,.,.,16,.,.
O=C1c2ccccc2NC(c2ccc(-c3cccs3)o2)N1O (stereo unspecified),1.0*,59*,7.1*,2,12*,67*,1,6.0*
NC(=O)c1ccccc1N/C=C/C(=O)c1cccs1,1,.,8.3*,3,10,-8,2,5.6*
Cc1occc1C(=O)Nc1ccccc1NC(=O)c1ccoc1C,-1,-3,2,0,-2,-4,.,.
CC(=O)c1c(C(C)=O)c(C)n(-c2cccc([N+](=O)[O-])c2)c1C,-1,-2,-1,0,-1,.,.,.
Cc1nc(-c2ccc(NC(=O)c3ccccc3)cc2)cs1,1.2*,1,6.7*,4.5*,12*,-58,2,8.0*
O=C(CN1CCOCC1)N1CC[C@@H]2[C@H](CO)Nc3ccc(-c4ccccc4)cc3[C@@H]21,.,.,.,.,.,5,.,.
Cc1ccc(-c2nc(N/N=C/c3ccncc3)c3ccccc3n2)cc1,1.1*,8,15*,3,10,-30,2,20*
NC(=O)[C@@H]1[C@@H]2C(=O)N(c3ccc(F)cc3)C(=O)[C@@H]2[C@H]2C=Cc3ccccc3N21,0,-3,7.5*,0,1,6,0,5
Cc1ccc(N=Nc2[nH]c3ccccc3c2O)cc1,1,.,9.5*,2,13*,.,1,12*
Cn1c(CNc2ccccc2)nc2ccccc21,1.1*,.,8.7*,2,10,66*,0,6.9*
c1ccc(-c2cc3cc4c(cc3cn2)OCO4)cc1,1.4*,63*,8.1*,2,13*,30,2,8.5*
O=C(NCCN1C(=O)S/C(=C/c2cccnc2)C1=O)C1=NN(c2ccccc2)C(=O)CC1,-1,-1,2,3,0,-1,.,.
CCCNC(=O)C[C@@H]1CC[C@@H]2[C@H](COC[C@@H](O)CN2C(=O)c2ccccn2)O1,.,.,.,.,.,-6,.,.
SMILES,ssDAF12 agonist,Wnt act,hcDAF-12 act,DAX1 StAR inh,hgDAF12 agonist,esBAF inh,LXR ag,hcDAF12 conf
Cc1ccc(S(=O)(=O)NC(=O)NCCCN2CCOCC2)cc1,0,-1,7.6*,0,0,-5,0,1
COc1ccc(-n2ncc3c(Nc4cccc(C)c4)ncnc32)cc1,-1,-3,-1,1,3,35,.,.
Cc1ccc(/C=N/Nc2nnc(Cl)c3ccccc23)cc1,3.7*,-6,11*,2,8,20,2,18*
Cc1ccc(NC(=O)c2cc3ccccc3o2)cc1Cl,0,-2,8.8*,3,13*,?,1,5.9*
COc1cc(Cc2nc3ccc(S(=O)(=O)N4CCOCC4)cc3[nH]2)cc(OC)c1OC,-2,-2,8.0*,-1,1,-1,0,-1
O=C(C1CCC1)N1CCCCN2[C@@H](CO)[C@@H](c3ccc(-c4ccncc4)cc3)[C@@H]2C1,.,.,.,.,.,-2,.,.
COc1cccc(-c2cnc3c(c2)C(=O)N([C@H](C)CO)C[C@@H](C)[C@H](CN(C)C(C)=O)O3)c1,.,.,.,.,.,3,.,.
COc1ccc(CN(C)C[C@@H]2Oc3c(NS(=O)(=O)c4c(C)noc4C)cccc3C(=O)N([C@H](C)CO)C[C@@H]2C)cc1,.,.,.,.,.,-1,.,.
Cc1noc(C)c1S(=O)(=O)Nc1ccc2c(c1)C(=O)N([C@H](C)CO)C[C@H](C)[C@@H](CN(C)Cc1ccc(C(F)(F)F)cc1)O2,.,.,.,.,.,-9,.,.
C[C@@H]1CN([C@H](C)CO)C(=O)Cc2cc(NC(=O)c3ccncc3)ccc2O[C@H]1CN(C)S(=O)(=O)c1ccc(F)cc1,.,.,.,.,.,1,.,.
O=C1c2ccccc2-c2nnc(-c3ccccc3)cc21,1.8*,.,7.6*,3,8,5,1,6.0*
CC(C)NC(=O)N(C)C[C@@H]1Oc2c(NC(=O)Nc3cccc4ccccc34)cccc2C(=O)N([C@@H](C)CO)C[C@@H]1C,.,.,.,.,.,2,.,.
O=C(Nc1ccccc1Cl)C(=O)c1cn(CC(=O)N2CCOCC2)c2ccccc12,0,39*,7.6*,1,7,52*,1,8.6*
O=C(NC1CCCCC1)c1ccc2c(c1)OCO2,0,16,8.3*,1,8,36,0,4
C[C@@H]1CN([C@@H](C)CO)C(=O)c2cc(NS(C)(=O)=O)ccc2O[C@H]1CN(C)S(=O)(=O)c1ccccc1,.,.,.,.,.,6,.,.
O=C(NC(=S)Nc1ncc(Br)cc1Br)c1ccccc1,1,12,8.0*,1,9,53*,1,8.7*

# Compound activity deposited in PubChem BioAssay by several laboratories.
